An excerpt weighted towards active compounds, which were near 7.2% of everything screened.
AHR activator = AHR activators, primary screen, cell-based, luminescence, luciferase reporter, human. Aryl hydrocarbon receptor (Homo sapiens), P35869. activation, % at 5 µM. AHR-responsive luciferase reporter cells. 320,000 tested, 2.5% active; in the data active means activation above about 47%;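 further: 0% = vehicle wells and 100% = reference agonist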
ALR inh = inhibitors of human ALR sulfhydryl oxidase, primary screen, biochemical, H2O2 detection, HRP-luminol luminescence, single point. inhibition, % (no concentration beside the values). 290,000 tested, 3.8% active. purified ALR, DTT oxidation. AID 485317, 2010;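 active means mean replicate inhibition above about 79%, with every replicate also reaching it, limit read from the data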
Mot1-301 SUMO = yeast Mot1-301 growth rescue at high temperature, primary screen, SUMOylation pathway inhibitor project, S. cerevisiae, ATP luminescence, 38.5C. AID 2716, 2010. 320,000 tested, 1% active. growth rescue, % at 18.8 µM. S. cerevisiae Mot1-301 growth rescue; percent above DMSO median, 100 means doubled;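 active means every valid replicate shows activation above 250% relative to neutral control wells; inactive means the rest, any valid replicate at or below 250%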;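 further: OY570 slx delta 5 strain wells were the positive control but not used for scaling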
Bfl-1 A1 inh = caspase 3/7 activation in MEF A1-2A-BIM cells, primary screen, A1 inhibitor project, cell-based, luminescence, HTS; Caspase-Glo 3/7 luminescence, 3 h; percent of clofoctol response, vehicle zero; caspase activation, % (test concentration not listed); 330,000 tested, 0.066% active; AID 2462, 2010;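 active means over half of replicate activation scores above 10%, or exactly half above 10 with the replicate mean above 10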
Efflux pump inh = inhibitors of Candida efflux pumps in yeast, primary screen, S. cerevisiae, Nile Red, multiplex | S. cerevisiae Candida pump triplex | 330,000 tested, 0.44% active | AID 485275, 2010 | inhibition, % at 10 µM;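 active means plate passing quality check with inhibition over a set limit, or well fluorescence over plate mean plus 4 SD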;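 further: Nile Red retained in pooled yeast measured as flow cytometry median fluorescence; 0% = buffer negative control and 100% = Enniatin B positive control; higher means more Nile Red kept so more efflux inhibition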
VLA-4 inh = inhibition in human VLA-4 binding assay, primary screen, VLA-4 allosteric modulator project, MLPCN library, flow cytometry, VLA-4 expressing cells; 330,000 tested, 0.2% active; Integrin alpha-4 (Homo sapiens), P13612; ligand binding flow cytometry; inhibition, % (about 7 µM as worked out from the volumes in the protocol); in the data active means inhibition above about 50%
Mot1 SUMO dose = growth restoration of Mot1-301 yeast on galactose, dose response, SUMO pathway inhibitor project, whole organism, S. cerevisiae, ATP luminescence, cherry-picked samples; shares compounds with Mot1-301 SUMO; growth activity, percent, % at 42 µM; 2,300 tested, under 10 active; S. cerevisiae Mot1-301 galactose growth, 24 h; -100 = growth of slx-deleted rescue strain;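 active means Signal drops as the depositor expects, and the fitted half-maximal dose is no more than ten times the top valid tested dose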;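 further: more negative values mean stronger growth rescue toward the control strain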
Active calls of the source: *; ? = inconclusive; . = no result given; + = active, no number.

SMILES	AHR activator	ALR inh	Mot1-301 SUMO	Bfl-1 A1 inh	Efflux pump inh	VLA-4 inh	Mot1 SUMO dose
Cc1ccc(-n2cc(-c3ccccc3)c3c(NN4CCOCC4)ncnc32)cc1	4	18	9	-1	0	9	.
Cc1cc(C#Cc2c(-c3ccccc3)n(C)c3ccccc23)ccc1F	19	4	716*	0	0	-4	0
Cc1ccc(C)c(NC(=O)COC(=O)c2ccc3ccccc3n2)c1	24	.	-3	0	0	-80	.
Cc1cccc(C)c1NC(=O)CSc1nc2ccccc2c(=O)[nH]1	2	-1	0	0	0	23	.
CC1(C)Oc2ccc3ccc(=O)oc3c2/C(=C/Nc2ccc(O)cc2)C1=O	-5	20	984*	0	0	-1	0
On1c(-c2ccccc2Cl)nc2ncccc21	0	0	498*	0	0	11	0
O=C(Nc1ccc2c(c1)CCC2)Nc1ccc(F)cc1F	4	-2	-21	-3	0	15	.
COCCNC(=O)CNC(=S)N(CCCN1CCOCC1)Cc1cccs1	-2	-4	3	1	0	3	.
CCCS(=O)(=O)N1CCC(C(=O)N2CCc3ccccc3C2)CC1	2	.	397*	0	0	10	0
COc1cc(SC)ccc1C(=O)N1CCCCCC1	0	-1	+	0	0	8	0
CC1CCN(C(=O)Cn2cnc3c(cnn3C(C)(C)C)c2=O)CC1	10	-4	1	-1	0	-3	.
Cc1ccc(S(=O)(=O)Nc2n[nH]nc2C(=O)NC2CCCCC2)cc1	0	-1	517*	0	0	18	0
O=C(N/N=C/c1cccc([N+](=O)[O-])c1)C1COc2ccccc2O1 (stereo not given)	2	5	678*	0	0	21	0
CSc1ccccc1C(=O)Nc1cc([N+](=O)[O-])ccc1C	15	0	-18	1	0	-2	.
O=C(NCc1cccnc1)c1ccc(NC(=O)c2cccc([N+](=O)[O-])c2)cc1	3	.	59	-1	0	-3	.
COc1ccc(Nc2nnc(SCC(=O)Nc3ccc4[nH]c(=O)[nH]c4c3)s2)cc1	16	-3	.	0	0	15	.
CCOC(=O)c1cnc2oc3ccccc3n2c1=O	19	.	+	0	0	3	1
Cc1ccc(Oc2nc(CN3CCOCC3)nc3sc4c(c23)CCC(C)C4)cc1 (stereo not given)	1	54	80	0	0	-9	.
Cc1onc(-c2ccccc2)c1C(=O)N/N=C/C=C/c1ccccc1	3	-8	382*	0	0	29	2
Cc1ccccc1-n1c(-c2cccnc2)n[nH]c1=S	5	50	+	0	0	17	0
CCCC(=O)NC(C)c1nc2ccccc2[nH]1 (stereo not given)	-1	-18	595*	0	0	17	1
C/C(=N\O)c1ccc2c3ccccc3n(C)c2c1	17	-5	22	-1	0	3	.
O=C(Oc1ccccc1N1C(=O)C2CC=CCC2C1=O)c1ccc(Br)cc1 (stereo not given)	27	-6	549*	0	0	6	0
CC(NC(=O)C1CCCN(S(=O)(=O)N2CCOCC2)C1)c1ccccc1 (stereo not given)	2	-9	368*	0	0	4	0
CCC(=C(c1ccc(OC)cc1)c1ccc(OC)cc1)c1cn(CC(O)CN(CCO)CCO)c2ccccc12 (stereo not given)	-1	11	2	?	0	10	.
SMILES	AHR activator	ALR inh	Mot1-301 SUMO	Bfl-1 A1 inh	Efflux pump inh	VLA-4 inh	Mot1 SUMO dose
Cc1ccc(-c2nn(-c3ccccc3)cc2C(=O)N2CCN(c3ccccn3)CC2)cc1	3	-11	596*	1	0	-4	1
Cn1c(CN2CCOCC2)nnc1SCC(=O)Nc1cc(Cl)ccc1Cl	3	1	611*	1	0	-6	2
CCOc1ccc(OCCN2C(=O)c3ccccc3C2=O)cc1	-16	-2	-28	-3	0	22	.
Cc1noc(C)c1CSCC(=O)N(C)CC(=O)Nc1ccc(Cl)cc1	0	-3	24	1	1	-5	.
CCOC(=O)c1ccc(NC(=O)c2c(NC(=O)CCC(=O)O)sc3c2CCCCC3)cc1	-3	-5	631*	0	0	0	0
CCOC(=O)[C@@H]1[C@H]2COc3ccc(Br)cc3[C@@H]2N2C(=O)N(c3ccc(C(F)(F)F)cc3)C(=O)[C@@]12C	9	.	-5	0	0	-9	.
Cc1cc(C)n2nnnc2n1	0	-14	-6	-1	0	1	.
O=C(NCCCn1ccnc1)/C(=C/c1ccccc1)NC(=O)c1ccccc1	0	4	-26	1	0	8	.
CCOC(=O)C1CCCN(S(=O)(=O)CCNC(=O)c2ccc3c(c2)OCO3)C1 (stereo not given)	0	.	.	1	0	-17	.
CC[C@]12c3[nH]c4ccccc4c3CCN1C(=O)C(CC(=O)NCCCn1ccnc1)C[C@@H]2C(=O)N1CCN(C(=O)C2CC2)CC1 (stereo not given in full)	1	-1	-2	0	0	45	.
CC(CCc1ccccc1)NC(=O)COC(=O)c1ccc(NC(=O)CC#N)cc1 (stereo not given)	0	0	-14	2	0	5	.
Cc1ccc(S(=O)(=O)NCCS(=O)(=O)N2CCN(c3ccc(F)cc3)CC2)cc1	6	-7	543*	1	0	-4	2
CCN(CC(=O)NC(=O)NCc1ccccc1)Cc1ccccc1	0	-2	-6	-1	0	1	.
CN1/C(=C\C(=O)COC(=O)c2ccc([N+](=O)[O-])o2)C(C)(C)c2ccccc21	1	-215	428*	1	0	-29	-1
COC(=O)c1c(C)cc(O)c(C=O)c1O	0	0	567*	1	0	6	0

Compound activity (PubChem)
